The results in this text go back to PubChem BioAssay.

Assay [1] is described as follows: viability loss in pontine glioma line – cell-based, SU-DIPG-XXV, MIPE5.0, CellTiter-Glo, qHTS, dose response (AID 1347065; cut-off not given, nearly all actives have AC50 up to about 26 µM;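 note: cells exposed to compound for 48 hours before ATP readout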). The settings on record: CellTiter-Glo ATP luminescence. Background: In ATP-based viability assays light output follows the ATP content of the culture.
The nature of assay [2]: SU-DIPG-VI glioma cell viability, MIPE4.0 library, CellTiter-Glo luminescence, qHTS (AID 1347066; cut-off not given, nearly all actives have AC50 up to about 30 µM;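 note: cells exposed to compound for 48 hours before readout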). The note with it: CellTiter-Glo ATP luminescence.
Assay [3] is described as follows: SU-DIPG-XXV glioma cell viability, MIPE5.0 library, qHTS (AID 1347068; cut-off not given, nearly all actives have IC50 up to about 30 µM).
A short description of assay [4]: sensitizers of A549 cells to miR-34 induction, primary screen, imaging, A549 dox-inducible miR-34, nuclei and caspase counts (AID 1347080;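 active = compounds whose cell count with miR-34 switched on is under 0.7 times the count with it off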). The note with it: A549 miR-34 inducible, Hoechst nuclei count, 48 h.
A short description of assay [5]: survival rescue of mitochondrial mutant cells in low glucose, primary screen, MELAS cybrids, Rieske KO mouse fibroblasts, CellTiter-Glo (AID 1508586;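 active = mean z-score across replicates of 1.96 or higher in either the MELAS or the Rieske mutant cell line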;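 note: z relative to plate mean and SD of compound and empty wells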).
Assay [6] deals with NAD(+) hydrolase SARM1 (Homo sapiens) (UniProt Q6SZW1). The experiment in a line: SARM1 TIR NADase inhibitors, cell lysate, NAD-Glo luminescence (AID 1508614;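 active = compound whose remaining NAD level is above about 45 nM, limit read from the data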;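 note: higher remaining NAD means stronger inhibition of SARM1 NADase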). The settings on record: SAM-TIR HEK293T lysate NADase, at 1 µM, stronger effect = higher value.
Assay [7] is described as follows: viability rescue of complex I mutant cybrids, primary screen, cell-based, galactose medium, ATP luminescence (AID 1645843;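 active = z-score of at least 1.8 in each of two replicates, scored against plate mean and spread of sample wells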;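 note: positive z means more ATP and so rescue of galactose-driven cybrid death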). The settings on record: complex I mutant cybrid cells, 72 h, stronger effect = higher value.
Assay [8] in a line: modifiers of HSF1 nuclear foci, imaging, Selleck Cancer Library (AID 1347162; in the data active = plate-normalised HSF1 focus index below about 0.46). The settings on record: human cells, at 10 µM; SSMD: measured here: HSF1 foci SSMD mean; cell count: measured here: cell number; plate-normalised HSF1 focus index: stronger effect = lower value.
The nature of assay [9]: ovarian cancer cell viability with rucaparib, profiling panel, oncology-focused library, rucaparib conditional (AID 1508598). The settings on record: patient-derived ovarian cancer cells, CellTiter-Glo viability, 144 h, stronger effect = lower value.
Assay [10] deals with Mitogen-activated protein kinase 7 (Homo sapiens) (UniProt Q13164). The experiment in a line: ERK5 transactivation activators in reporter cells, primary screen, cell-based, HTS (AID 1508626;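 active = luciferase signal above three times the same-plate solvent-only control wells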;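 note: luciferase driven by Gal4-ERK5 fusion binding five Gal4 sites before minimal TATA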). The settings on record: HeLa Gal4-ERK5 transactivation, 18 h, at 5 µM, stronger effect = higher value.
Assay [11] in a line: JHH-DIPG-1 glioma cell viability, MIPE5.0 library, CellTiter-Glo luminescence, qHTS (AID 1347067; cut-off not given, nearly all actives have AC50 up to about 26 µM;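 note: cells exposed to compound for 48 hours before readout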). The note with it: JHH-DIPG-1 glioma viability, CellTiter-Glo ATP luminescence.
Where [12] appears, read: stronger effect = lower value, cell number ratio, induced over uninduced.
Where [13] appears, read: measured here: relative caspase fold change +Dox/-Dox.
The mark [14] stands for this setting: measured here: total cells with miR-34 induction, stronger effect = lower value.
[15] abbreviates: measured here: total cells without miR-34 induction.
[16] abbreviates: MELAS cybrid survival, CellTiter-Glo 48 h, stronger effect = higher value.
Where [17] appears, read: Rieske KO mouse fibroblast survival, CellTiter-Glo 72 h.

SMILES strings stand for the structures. “And” between values parts separate entries of the source, which are not always exact repeats. Equal entries are not always repeated. Inconclusive results are not listed. Some compounds were tested as several samples or in several runs, with calls that do not always agree. The source made the active and inactive calls.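 Rule for the calls, unless noted: active = normalized viability below 100% at a tested concentration; inactive = the rest.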

Chain of Mitogen-activated protein kinase 7 (Homo sapiens) (Q13164 whole entry, looked up, the tested form may be a part): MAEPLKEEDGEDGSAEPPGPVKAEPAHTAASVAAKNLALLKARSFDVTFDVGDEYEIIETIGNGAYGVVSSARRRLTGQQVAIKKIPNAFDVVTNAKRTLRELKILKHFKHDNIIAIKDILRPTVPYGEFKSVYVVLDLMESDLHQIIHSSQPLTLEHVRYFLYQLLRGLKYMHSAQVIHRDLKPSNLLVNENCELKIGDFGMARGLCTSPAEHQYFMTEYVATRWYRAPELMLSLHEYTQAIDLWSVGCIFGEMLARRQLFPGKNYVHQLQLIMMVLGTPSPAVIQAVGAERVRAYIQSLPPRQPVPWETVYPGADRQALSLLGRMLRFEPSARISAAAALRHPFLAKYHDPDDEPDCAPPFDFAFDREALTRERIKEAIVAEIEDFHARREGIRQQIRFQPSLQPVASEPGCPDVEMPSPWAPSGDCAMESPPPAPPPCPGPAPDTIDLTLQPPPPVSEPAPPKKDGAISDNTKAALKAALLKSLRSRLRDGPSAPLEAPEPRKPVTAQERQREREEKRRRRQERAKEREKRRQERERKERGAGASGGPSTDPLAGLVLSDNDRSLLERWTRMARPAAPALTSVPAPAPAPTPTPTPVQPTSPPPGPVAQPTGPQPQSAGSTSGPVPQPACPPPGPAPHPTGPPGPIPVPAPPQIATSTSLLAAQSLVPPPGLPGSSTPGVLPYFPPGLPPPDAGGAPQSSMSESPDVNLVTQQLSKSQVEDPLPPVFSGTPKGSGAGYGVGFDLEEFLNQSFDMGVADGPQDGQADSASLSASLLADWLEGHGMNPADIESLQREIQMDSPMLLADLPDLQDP
Chain of NAD(+) hydrolase SARM1 (Homo sapiens) (Q6SZW1 whole entry, looked up): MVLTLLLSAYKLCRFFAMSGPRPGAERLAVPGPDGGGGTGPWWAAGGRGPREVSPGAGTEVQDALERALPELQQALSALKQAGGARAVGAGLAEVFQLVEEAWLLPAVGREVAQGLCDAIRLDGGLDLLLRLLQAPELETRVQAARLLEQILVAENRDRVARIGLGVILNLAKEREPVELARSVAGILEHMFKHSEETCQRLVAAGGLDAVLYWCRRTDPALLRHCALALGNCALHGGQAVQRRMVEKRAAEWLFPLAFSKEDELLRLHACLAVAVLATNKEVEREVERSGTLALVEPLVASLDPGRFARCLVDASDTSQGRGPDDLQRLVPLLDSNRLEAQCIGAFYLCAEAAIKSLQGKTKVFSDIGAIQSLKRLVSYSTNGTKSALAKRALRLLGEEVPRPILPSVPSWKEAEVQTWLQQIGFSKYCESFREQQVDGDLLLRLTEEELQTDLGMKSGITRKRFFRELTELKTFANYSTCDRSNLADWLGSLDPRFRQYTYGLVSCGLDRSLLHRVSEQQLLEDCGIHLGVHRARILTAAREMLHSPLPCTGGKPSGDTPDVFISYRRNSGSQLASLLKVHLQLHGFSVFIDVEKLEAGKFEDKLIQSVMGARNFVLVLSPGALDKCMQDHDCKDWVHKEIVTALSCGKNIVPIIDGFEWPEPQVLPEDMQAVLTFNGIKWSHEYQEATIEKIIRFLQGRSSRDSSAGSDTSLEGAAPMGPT

Take `COC1=C(OC)C(=O)C(CCCCCCCCCCO)=C(C)C1=O`: the call in [1] and in assay [3] was inactive. In assay [2], the concentration at half-maximal activity (AC50) was 23.5 µM (active). The fold change in assay [4] (setting [12]) is 0.841 (inactive) and 0.881 (inactive) and 0.889 (inactive); in [4] (setting [13]), 1.87 and 0.941 and 1.43. Also, the cell count was 8540 and 8000 and 9340 in assay [4] (setting [14]); 10200 and 9080 and 10500 in assay [4] (setting [15]). Moreover, the z-score was -0.358 (inactive) and -0.43 (inactive) and 0.294 (inactive) in assay [5] (setting [16]); 0.303 and 0.0167 and -0.141 in assay [5] (setting [17]); -1.85 (inactive) and -2.1 (inactive) in [7]. For the same molecule, the remaining NAD in assay [6] is 10 nM (inactive).
Consider `Cc1ccc(NC(=O)c2ccc(CN3CCN(C)CC3)cc2)cc1Nc1nccc(-c2cccnc2)n1`, for which, in [1], the AC50 was 23.5 µM (active). Moreover, in [2], the molecule was classed as inactive. The SSMD in assay [8] is 2.47. Besides, the cell count in assay [8] was 6720. Moreover, the plate-normalised HSF1 focus index in assay [8] was 1.13 (inactive). The viability in assay [9] (at 0.000305 µM, OCI-C5x cells, with rucaparib 10 µM, 100% = cells with rucaparib alone) is 112% (inactive) and 107% (inactive); in [9] (at 0.000305 µM, OCI-C5x cells, without rucaparib), 107% (inactive) and 98.4% (active); in assay [9] (at 0.000305 µM, OCI-P5x cells, with rucaparib 20 µM, 100% = cells with rucaparib alone), 97.9% (active) and 85.2% (active); in assay [9] (at 0.000305 µM, OCI-P5x cells, without rucaparib), 98.1% (active) and 85.5% (active); in assay [9] (at 0.00122 µM, OCI-C5x cells, with rucaparib 10 µM, 100% = cells with rucaparib alone) it was 109% (inactive) and 103% (inactive); in assay [9] (at 0.00122 µM, OCI-C5x cells, without rucaparib), 106% (inactive) and 98.3% (active). The viability is 95.4% (active) and 92.7% (active) in [9] (at 0.00122 µM, OCI-P5x cells, with rucaparib 20 µM, 100% = cells with rucaparib alone); 96.8% (active) and 89.4% (active) in assay [9] (at 0.00122 µM, OCI-P5x cells, without rucaparib); 113% (inactive) and 114% (inactive) in assay [9] (at 0.00488 µM, OCI-C5x cells, with rucaparib 10 µM, 100% = cells with rucaparib alone); 108% (inactive) and 102% (inactive) in assay [9] (at 0.00488 µM, OCI-C5x cells, without rucaparib); 92.2% (active) and 93.1% (active) in [9] (at 0.00488 µM, OCI-P5x cells, with rucaparib 20 µM, 100% = cells with rucaparib alone); 99.4% (active) and 94.5% (active) in assay [9] (at 0.00488 µM, OCI-P5x cells, without rucaparib). The viability was 120% (inactive) and 104% (inactive) in assay [9] (at 0.0195 µM, OCI-C5x cells, with rucaparib 10 µM, 100% = cells with rucaparib alone); 112% (inactive) and 98.4% (active) in assay [9] (at 0.0195 µM, OCI-C5x cells, without rucaparib); 94.9% (active) and 104% (inactive) in [9] (at 0.0195 µM, OCI-P5x cells, with rucaparib 20 µM, 100% = cells with rucaparib alone); 95% (active) and 94.1% (active) in [9] (at 0.0195 µM, OCI-P5x cells, without rucaparib); 123% (inactive) and 97.7% (active) in [9] (at 0.0781 µM, OCI-C5x cells, with rucaparib 10 µM, 100% = cells with rucaparib alone); 115% (inactive) and 101% (inactive) in assay [9] (at 0.0781 µM, OCI-C5x cells, without rucaparib). Besides, the viability in [9] (at 0.0781 µM, OCI-P5x cells, with rucaparib 20 µM, 100% = cells with rucaparib alone) is 95% (active) and 100% (inactive); in [9] (at 0.0781 µM, OCI-P5x cells, without rucaparib) it was 96.1% (active) and 97.9% (active); in assay [9] (at 0.313 µM, OCI-C5x cells, with rucaparib 10 µM, 100% = cells with rucaparib alone), 120% (inactive) and 104% (inactive); in assay [9] (at 0.313 µM, OCI-C5x cells, without rucaparib), 110% (inactive) and 103% (inactive); in assay [9] (at 0.313 µM, OCI-P5x cells, with rucaparib 20 µM, 100% = cells with rucaparib alone), 100% (inactive) and 103% (inactive); in assay [9] (at 0.313 µM, OCI-P5x cells, without rucaparib) it was 96.2% (active) and 101% (inactive). Also, the viability in assay [9] (at 1.25 µM, OCI-C5x cells, with rucaparib 10 µM, 100% = cells with rucaparib alone) is 118% (inactive) and 105% (inactive); in [9] (at 1.25 µM, OCI-C5x cells, without rucaparib) it was 115% (inactive) and 106% (inactive); in assay [9] (at 1.25 µM, OCI-P5x cells, with rucaparib 20 µM, 100% = cells with rucaparib alone), 95.6% (active) and 99.9% (active); in [9] (at 1.25 µM, OCI-P5x cells, without rucaparib), 95.1% (active) and 100% (inactive); in assay [9] (at 5 µM, OCI-C5x cells, with rucaparib 10 µM, 100% = cells with rucaparib alone) it was 133% (inactive) and 131% (inactive); in assay [9] (at 5 µM, OCI-C5x cells, without rucaparib), 124% (inactive) and 134% (inactive). The viability in [9] (at 5 µM, OCI-P5x cells, with rucaparib 20 µM, 100% = cells with rucaparib alone) is 84.6% (active) and 98.4% (active); in assay [9] (at 5 µM, OCI-P5x cells, without rucaparib) it was 89.8% (active) and 103% (inactive). Moreover, the remaining NAD in assay [6] is 10 nM (inactive). The z-score in assay [7] was -1.09 (inactive) and -0.785 (inactive).
Take `Nc1ncnc2c1ncn2[C@@H]1O[C@H](CO)[C@@H](O)[C@H]1O`: the molecule was classed as inactive in assay [1], in assay [2] and in [3]. The fold change is 0.803 (inactive) in assay [4] (setting [12]) and 0.527 in assay [4] (setting [13]). For the same molecule, the cell count in [4] (setting [14]) came out at 10400; in assay [4] (setting [15]), 12900. For the same molecule, the remaining NAD in assay [6] was 10 nM (inactive). Further, in assay [10], the luciferase signal was 112 AU (inactive).
For `CC/C(=C(/CC)c1ccc(O)cc1)c1ccc(O)cc1`, the result in assay [1] and in [3] was inactive. Further, the z-score in [5] (setting [16]) is 0.343 (inactive) and 0.665 (inactive); in assay [5] (setting [17]), -0.0589 and -0.544; in assay [7] it was -0.645 (inactive). In [6], the remaining NAD was 10 nM (inactive). The luciferase signal in assay [10] is 56 AU (inactive).
With `OC[C@H]1O[C@@H](O[C@@H]2[C@@H](CO)O[C@](O)(CO)[C@H]2O)[C@H](O)[C@@H](O)[C@H]1O`, the result in [2], in [11] and in assay [3] was inactive. In addition, the values for the fold change in assay [4] (setting [12]) and in [4] (setting [13]) were 0.922 (inactive) and 1.95, respectively. Also, the cell count in assay [4] (setting [14]) stood at 11500; in [4] (setting [15]), 12500. Further, the remaining NAD in [6] was 10 nM (inactive). Moreover, the luciferase signal in [10] was 16 AU (inactive).

As a reminder, the AC50 is the concentration at which the activity in the assay is half-maximal. For orientation: viability means a read-out of living cells in per cent, often relative to untreated cells.
